The record followed here is PubChem BioAssay (EPA / NIEHS).

The structures appear in SMILES notation. Active and inactive are the calls of the source. Rule for the calls: active = hit-call score of the fitted dose curve at least 0.9, where 1 is the maximum; inactive = score below 0.9.

This assay is described as follows: CCTE_Shafer_MEA_acute_burst_percentage_mean: CCTE's Neural Acute Assay for Percentage of Spikes in a Burst, Shafer Lab (AID 2284017).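 For AC50: curve fitted for loss of signal so potency reflects decreased burst percentage.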 Here is the method:
CCTE_Shafer_MEA_acute assay is conducted using Axion Biosystems 48 well microelectrode array (MEA) plates and Maestro recording system. Each well of the MEA plate contains a grid of 16 microelectrodes embedded in the culture surface. Electrically active cells, such as neurons, can be cultured over the electrodes, and electrical activity in these cells can be recorded extracellularly. The spontaneous firing of neurons is captured from each electrode on a microsecond timescale providing both temporally and spatially precise data. […] The CCTE_Shafer_MEA_acute assay uses primary cultures of rat cortical neurons. As these cultures mature over time, neural networks develop functional activity and form cohesive networks in which electrical activity can be highly coordinated. Baseline 40-minute recordings are made on days post-plating 13 or 15, followed by a secondary 40-minute recording after chemical exposure.CCTE_Shafer_MEA_acute_burst_percentage_mean is a component of the CCTE_Shafer_MEA_acute assay. It measures the percentage of spikes (action potential firing) in a single-electrode burst (temporally-clustered groups of spikes) as the number of spikes in bursts divided by the total number of spikes during a recording in a microelectrode array (MEA) using Axion Biosystems Maestro 768 channel amplifier with the AxIS adaptive spike detector. The average of the burst percentages across electrodes is calculated to report a well-level value. The recordings before and after chemical treatment are used to calculate a percent change in the mean burst percentage in each well.Data from the assay component CCTE_Shafer_MEA_acute_burst_percentage_mean was analyzed into 1 assay endpoint. This assay endpoint, CCTE_Shafer_MEA_acute_burst_percentage_mean, was analyzed in the negative analysis fitting direction relative to DMSO as the negative control and baseline of activity. Using a type of functional reporter, gain or loss-of-signal activity can be used to understand electrical activity.
Spontaneous activity in the cortical cultures was recorded using an Axion Biosystems Maestro 768 channel amplifier and Axion Integrated Studios (AxIS) v1.8 (or later) software. The amplifier recorded from all channels simultaneously (gain = 1200 x; sampling rate = 12.5 kHz/channel): raw signals were filtered with a Butterworth band-pass filter (300-5000 Hz), which filters out slower local field potentials leaving only fast potentials, i.e., "spikes", arising from extracellular currents associated with action potentials (Pine 2006; Wheeler and Nam 2011). On-line spike detection of filtered signals was conducted with the AxIS adaptive spike detector, using a threshold of 8x the root mean squared (rms) noise on each channel. Any electrodes with rms noise levels greater than 5 uV were grounded (e.g., no data were recorded). Once grounded, an electrode was grounded for the duration of the experiment. All recordings were conducted at 37 C. Wells were deemed usable if on the day of the exposure >/= 10 electrodes were active (defined as >/= 5 spikes/min). On DIV 13 or 15, a minimum of three wells from one cortical culture preparation were treated with each compound (0.03-40 uM). Prior to recording baseline activity, each mwMEA plate was placed in the Maestro at 37 C and allowed to sit for 20 min while firing rates stabilized. Baseline activity (40 min) was recorded before the addition of each compound. An additional 40 min of spontaneous activity was recorded in the presence of each compound. Changes in network parameters relative to baseline were assessed following compound treatment.
As for `Cc1ccccc1OP(=O)(Oc1ccccc1C)Oc1ccccc1C`, the AC50 was 26.3 µM (active).
In the case of `CC(C)[C@@H](Nc1ccc(C(F)(F)F)cc1Cl)C(=O)OC(C#N)c1cccc(Oc2ccccc2)c1` (stereo not given in full), the concentration at half-maximal activity (AC50) is 0.62 µM (active).
`Clc1cccc(Cl)c1Cl`: the result was inactive.
On the same count and under the same terms, for `Oc1ccc(Cc2ccc(O)cc2)cc1` the value was “inactive”; for `CS(=O)(=O)c1ccc(C(=O)C2C(=O)CCCC2=O)c(Cl)c1COCC(F)(F)F`, “inactive”; for `CCCCCCCCCCCCc1cccc(S(=O)(=O)O)c1`, “inactive”.
With `CCCCOC(=O)COC(=O)c1ccccc1C(=O)OCCCC`, the compound was called inactive.
Still for that read-out and setting: as for `CN(C)C(=S)S`, the entry is “inactive”.
Take `Oc1cc(Cl)c(Cl)cc1Cl`: the AC50 is 36.5 µM (active).
For `O=C(Cc1ccccc1)OCCc1ccccc1`, the compound was called inactive.
For `CC1(C)[C@H](C(=O)O[C@H](C#N)c2cccc(Oc3ccccc3)c2)[C@@H]1/C=C(\Cl)C(F)(F)F`, the AC50 is 0.841 µM (active).
Still for that read-out and setting: as for `Cc1cc(C(F)(C(F)(F)F)C(F)(F)F)ccc1NC(=O)c1cccc(I)c1C(=O)NC(C)(C)CS(C)(=O)=O`, the figure is 5.38 µM (active).
Turning to `OCCCCO`, the outcome was inactive.
As to `N#Cc1cccnc1`, the compound was called inactive.
With `CC(C)(C)c1ccccc1O`, the AC50 was 20 µM (active).

One may read the AC50 as the concentration at which the activity in the assay is half-maximal.
